Among all 320,000 compounds or so, about 2,800 (0.88%) were called active. What follows is part of a selection rich in actives, with near analogues and random picks from the rest. Values without a mark were called inactive.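 How the source made its calls: active means inhibition above the mean inhibition of all tested compounds plus 3 SD, computed separately for each screening campaign (cut at about 15% in these data); inactive means the rest.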

As usually defined, the inhibition is the change of the read-out against control, counted positive when it falls.

The target of this test is Serine/threonine-protein phosphatase PP1-alpha catalytic subunit (Homo sapiens) (UniProt P62136). The test is described as follows: PP1-alpha phosphatase inhibitors, primary screen, counter-screen for PP5 inhibitor project, biochemical, fluorescence, OMFP substrate, single point (AID 2235). The conditions noted are these: purified PP1alpha, at 6.7 µM, hits give high values.
Chain of Serine/threonine-protein phosphatase PP1-alpha catalytic subunit (Homo sapiens) (P62136 whole entry, looked up): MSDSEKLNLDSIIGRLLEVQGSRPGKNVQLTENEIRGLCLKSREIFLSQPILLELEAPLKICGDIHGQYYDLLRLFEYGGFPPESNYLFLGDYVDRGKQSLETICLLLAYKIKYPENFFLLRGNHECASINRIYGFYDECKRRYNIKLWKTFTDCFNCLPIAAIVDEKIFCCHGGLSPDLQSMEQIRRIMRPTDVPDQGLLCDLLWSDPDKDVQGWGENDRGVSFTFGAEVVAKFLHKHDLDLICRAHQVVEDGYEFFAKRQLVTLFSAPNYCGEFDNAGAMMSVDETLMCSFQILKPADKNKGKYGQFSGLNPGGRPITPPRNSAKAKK
Regarding `Cc1nc(NC(=O)C2CCCCC2)sc1C`, the inhibition is -0.06%.

With `Cc1ccc(CSc2nc(-c3ccccc3)c(C#N)c(=O)[nH]2)cc1`, the inhibition was 14.2%.

As for `Cc1cccc(Nc2nnc(SCC(=O)c3c(N)n(C4CC4)c(=O)[nH]c3=O)s2)c1C`, the inhibition was -0.71%.

As for `Cc1ccc(-c2nn(-c3ccccc3)cc2/C=C2\SC(=S)N(CCCCCC(=O)O)C2=O)o1`, the inhibition is 23.8% (active).

For the compound `Cc1ccc(NC(=O)Nc2cccc(C(F)(F)F)c2)nc1`, the inhibition was 2.27%.

Take `c1ccc(-c2cc(-c3ccccc3)[nH]n2)cc1`: the inhibition is 2.76%.

With `COc1ccccc1N1CCN(S(=O)(=O)c2ccc3c(c2)NC(=O)CS3)CC1`, the inhibition was 5.88%.

For `Cc1ccc(NC(=O)COc2ccc(/C=C3/NC(=O)NC3=O)cc2)cc1`, the inhibition is 19.3% (active).

Take `CN(C)c1ccc(/C=N/Nc2cc(N3CCOCC3)nc(N3CCOCC3)n2)cc1`: the inhibition is -2.51%.

Regarding `CCCCN(CC)C(=O)c1ccccc1Oc1ccccc1`, the inhibition was -1.38%.

In the case of `CC(C)n1ncc2c(C(=O)Nc3ccc(CC#N)cc3)cc(C3CC3)nc21`, the inhibition was 0.77%.

With `COc1ccc(-c2nn(-c3ccccc3)cc2/C=C\C(=O)Nc2ccc(C(=O)O)cc2)cc1`, the inhibition was 23.8% (active).

Take `Cc1cc(C)nc(N/N=C/c2c(CO)cnc(C)c2O)n1`: the inhibition is 1.96%.

Take `CC(C)c1ccc(/C=C/C(=O)NNC(=O)c2cccnc2)cc1`: the inhibition is -4.56%.

As for `Cc1ccc(S(=O)(=O)CCC(=O)OCc2ccccc2)cc1`, the inhibition was -6.27%.

Take `COc1ccc(C2=NS(=O)(=O)N(C)C(C(=O)NC(C)c3ccccc3)=C2)cc1` (configuration not stated): the inhibition is -1.27%.

For `CCOc1ccc(C(=O)Nc2ccc(S(=O)(=O)NCC3CCCO3)cc2)cc1OCC` (configuration not stated), the inhibition is -1.6%.

As to `Cc1nn(-c2ncc(C(F)(F)F)cc2Cl)c(=O)n1-c1ccccc1`, the inhibition is -0.83%.

Take `Cc1cc(C)cc(NC(=O)Cn2cnc3c(nnn3Cc3ccc(F)cc3)c2=O)c1`: the inhibition is 8.94%.

Take `Cc1ccc(S(=O)(=O)N(C)c2ccc(OCC(=O)NC3=NCCS3)cc2)cc1`: the inhibition is -1.97%.

`CSCc1nnc(NC(=O)c2ccc(S(=O)(=O)N3CCCCC3C)cc2)o1` (configuration not stated): the inhibition is 16.8% (active).

In the case of `CCC(c1nnnn1Cc1ccco1)N(CCc1ccccc1)Cc1cc2cccc(C)c2[nH]c1=O` (configuration not stated), the inhibition was 7.62%.

For the compound `NC1=NC(c2ccc([N+](=O)[O-])cc2)N(c2ccc(F)cc2)C(N)=N1` (configuration not stated), the inhibition is 1.43%.

With `CN=C(c1ccccc1)c1c(C)cccc1C`, the inhibition was 2.55%.

Take `CCOc1ccc(N(CC(=O)Nc2cccc(OC)c2)S(C)(=O)=O)cc1`: the inhibition was -2.47%.

In the case of `C#CCCCc1nc2ccccc2c(=O)n1N`, the inhibition is -2.85%.

With `CCCCn1c(SCc2ncc(-c3ccccc3)o2)nc2cc(S(N)(=O)=O)ccc21`, the inhibition is 17.9% (active).

On to `Cc1ccccc1S(=O)(=O)N1[C@@H](c2cccc(Cl)c2)C(C(=O)O)=CC[C@H]1c1ccc(Cl)cc1`, for which the inhibition is 20.5% (active).

As for `CC(C)CCSc1ncnc2c1oc1nc3c(cc12)COC(C)(C)C3`, the inhibition was -3.04%.

For the compound `CC(Sc1nnnn1C)C(=O)NC(=O)NC1CCCCC1` (configuration not stated), the inhibition is 10.8%.

Consider `O=C(COc1ccccc1Cl)N1N=C(c2cccs2)CC1c1ccco1` (configuration not stated), for which the inhibition is 7.67%.

Consider `O=C(O)CC(CC(=O)N1CCOCC1)c1ccccc1` (configuration not stated), for which the inhibition was -2.86%.

These data come from PubChem BioAssay AID2235 (The Scripps Research Institute Molecular Screening Center, 2010).
